# Results from PubChem BioAssay (NCATS).
# Results filed as inconclusive are left out. Calls of active or inactive are those of the source. Calls come from the whole dose curve; as a rule, active = well fitted inhibition curve with a large enough effect; inconclusive = small, poorly fitted or top-dose-only effect; inactive = flat fitted curve, though single readings scatter.
# Test system: HaCat
# Experiment: Cytotoxic Profiling of Annotated Libraries Using Quantitative High-Throughput Screening (AID 1296008); note: nearly all actives have a fitted effect of over 60% in size
# Conditions: Five cell lines viability, CellTiter-Glo ATP luminescence, 48-72 h; max response: active compounds read low
# Outline: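 Cytotoxicity was measured as CellTiter-Glo ATP luminescence, read after 10 min at room temperature. Compound treatment of the cells lasted 48 or 72 hr at 37 degrees Celsius in a qHTS format.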
# % is set by controls: 0 for no effect and ±100 for the full control effect.
SMILES,max response,outcome
Cn1nnc(-c2ccc(-c3ccc(N4C[C@H](CO)OC4=O)cc3F)cn2)n1,-5.65% (inactive),
CC(=O)OC1CC2C3(C)CCC(OC(=O)CC(=O)O)C(C)(C)C3CCC2(C)C2(C)CCC(C3(C)CCC(=O)O3)C12 (configuration not stated),3.4% (inactive),
COc1cc(O)cc(/C=C/c2ccc(O[C@@H]3O[C@H](CO)[C@@H](O)[C@H](O)[C@H]3O)cc2)c1,0.534% (inactive),
O=S(=O)(c1ccccc1)c1cnc2c(N3CCNCC3)cccc2c1,,inactive
CC(C)c1cc(C(=O)N2CC[C@H](NC(=O)C3CC3)C2)n[nH]1,,inactive
CC(=O)OC1C(O)CC2(C)C(CCC(C)C23Cc2c(O)cc(CO)c(C=O)c2O3)C1(C)C (configuration not stated),-3.73% (inactive),
COC(=O)CC(C)(O)CC(=O)OCc1ccc(O[C@@H]2O[C@H](CO)[C@@H](O)[C@H](O)[C@H]2O)cc1 (some centres not stated),2.19% (inactive),
CC(Cc1cc2c(c(C(N)=O)c1)N(CCCO)CC2)NCCOc1ccccc1OCC(F)(F)F (configuration not stated),2.13% (inactive),
O=C1CCC=CC1(O)C(=O)OCc1ccccc1O[C@@H]1O[C@H](CO)[C@@H](O)[C@H](O)[C@H]1O (some centres not stated),-22.3% (inactive),
Cc1ccccc1C#Cc1ccc(CCC(=O)O)cc1,-15.6% (inactive),
C=C1C(O)CC2C(C(=O)O)=COC(O[C@@H]3O[C@H](COC(=O)/C=C/c4ccc(O)cc4)[C@@H](O)[C@H](O)[C@H]3O)C12 (some centres not stated),-10.4% (inactive),
O=C(OC1C=C(CO)C2C(OC3OC(CO)C(O)C(O)C3O)OC=CC12)c1ccc(O)cc1 (configuration not stated),-13.5% (inactive),
